# Measurements from PubChem BioAssay (NCI).
# This is part of a sample that, as a whole, favours compounds with a hit. Of some 83,000 tested, about 20% had one in any assay.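 How to read the values: 0–100, growth inhibition (40 = 60% inhibited); 0, no net growth; -100 to 0, cell death (-40 = 40% of starting cells died; -100 = all dead).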 A number with no mark means an inactive call. The source made the active and inactive calls.
# Tested on: OVCAR-3 ovarian
# Test: NCI-60 one-dose screen, 48 h (100 = growth as untreated, 0 = no growth, -100 = all killed)
# Conditions: 10 µM unless noted
# Procedure: Growth inhibition of the OVCAR-3 human tumor cell line is measured as a screen for anti-cancer activity. Cells are grown in 96 well plates and exposed to the test compound for 48 hours. Compounds are tested at a single concentration, which is 10^-5 M for most compounds. The reported endpoint is percent growth (GI% or GIPRCNT), where numbers from 0 - 100% represent growth inhibition, and numbers from -100% - 0 represent cell death. For example, a value of 40 represents 60% growth inhibition. A value of 0 means no net growth occurred over the course of the experiment. A value of -40 indicates 40% of cells at the beginning of the experiment died by the end of the experiment. A value of -100 means all cells are dead at the end of the experiment.
# NCI-60 Human Tumor Cell Lines Screen was performed using the standard one-dose NCI protocol, which is described in more detail at https://dtp.cancer.gov/discovery_development/nci-60/default.htm.
# Compounds with GIPRCNT values below 10 were considered active. Activity score was based on GIPRCNT using the following formula: […]
# Score is 0 for GIPRCNT values of 100 or above, 50 for GIPRCNT values of 0, and 100 for GIPRCNT values of -100.
row,Compound,growth
1,COc1ccc(C(=O)c2ccc(C)cc2)c(OC)c1OC,66.7%
2,CC1(C)CC[C@]2(C(=O)NCCNCCN)CC[C@]3(C)C(=CC[C@@H]4[C@@]5(C)CCC(=O)C(C)(C)[C@@H]5CC[C@]43C)[C@@H]2C1,-27.2% (active)
3,COc1cc(-c2cc(-c3nc4cc(Cl)c(Cl)cc4[nH]3)[nH]n2)cc(OC)c1OC,52.2%
4,Cc1cc(N2CCN(C)CC2)nc(N(CCNc2ccnc3cc(Cl)ccc23)Cc2ccco2)n1,3.21% (active)
5,Fc1ccc2c(c1)c(-c1nc(-c3c[nH]c4ncccc34)cs1)cn2CCCN1CCCCC1,61.7%
6,Cn1cnc2c1c(=O)n(CCC(=O)Nc1ccc(F)cc1)c(=O)n2C,115%
7,O=C(NC1=CC(=O)c2ccccc2C1=O)c1ccccc1,-82.5% (active)
8,CC[C@]12C=CCN3CC[C@@]4(c5cc([C@H]6CCC(=O)N6)c(OC)cc5N(C)[C@H]4[C@@](O)(C(=O)OC)[C@@H]1OC(C)=O)[C@@H]32,112% [2.5 µM]
9,COC(=O)CCCCCn1c2ccccc2c2c3c(c4c5ccccc5[nH]c4c21)C(=O)N(O)C3=O,33.2%
10,COC(=O)[C@]12CC[C@@H](C(C)=O)[C@@H]1[C@H]1CC[C@@H]3[C@@]4(C)C/C(=C/c5cccnc5)C(=O)C(C)(C)[C@@H]4CC[C@@]3(C)[C@]1(C)CC2,49%
11,O=C(O[C@@H]1Cc2c(O)cc(O)cc2O[C@@H]1c1cc(O)c(O)c(O)c1)c1cc(O)c2c(c1)OCO2,106%
12,COc1ccc(-c2nc3ccccn3c2-c2nc3ccc(Cl)cc3[nH]2)cc1,73.9%
13,CCCCCC1CCCCN1C(=O)OCC (stereo not given),109%
14,CC1(C)C=CC[C@]2(C)[C@H]3CC[C@@H]4[C@H]5[C@H](C(=O)/C=C/c6cccnc6)CC[C@]5(CO)CC[C@@]4(C)[C@]3(C)CC[C@@H]12,-94.6% (active)
15,O=C(CCCCCn1c2ccccc2c2c3c(c4c5ccccc5[nH]c4c21)C(=O)N(O)C3=O)N1CCOCC1,40.9%
16,C[Si](C)(C)Cc1ccccc1,127%
17,N#Cc1c(-c2ccco2)nc2c(c(-c3ccccc3)nn2-c2ccccc2)c1-c1ccc(O)cc1,86%
18,COc1ccc(-c2cc(/C=C/C(=O)c3ccc(OC)c(OC)c3)[nH]n2)cc1,-14.6% (active)
19,Nc1nc2c3ccncc3cc(-c3cccc(Cl)c3)c2c2cnccc12,54.6%
20,c1ccc2[nH]c(-c3cc(-c4ccc5c(c4)OCO5)n[nH]3)nc2c1,40.8%

row,Compound,growth
1,CCN1CCN(C(=O)[C@]23CCC(C)(C)C[C@H]2C2=CC[C@@H]4[C@@]5(C)CC/C(=N/O)C(C)(C)[C@@H]5CC[C@@]4(C)[C@]2(C)CC3)CC1,53.5%
2,COC(=O)[C@]12CC[C@@H](C)[C@H](C)[C@@H]1C1=CC[C@@H]3[C@@]4(C)C[C@@H](OC(C)=O)[C@H](O)[C@@](C)(COC(C)=O)[C@@H]4[C@H](O)C[C@@]3(C)[C@]1(C)CC2,-79.4% (active)
3,Cc1nn2c(-c3nc4cc(Cl)c(Cl)cc4[nH]3)c(-c3ccc(F)cc3)nc2s1,-13.2% (active)
4,COc1cc(NC(C)CN(CC(C)C)C(C)C)c2ncccc2c1 (stereo not given),92.9%
5,O=C(CI)Nc1ccc(O)c2ccccc12,-29.5% (active)
6,Clc1ccccc1-c1nc(Nc2nc3ccccc3s2)nc(C(Cl)(Cl)Cl)n1,4.03% (active)
7,OCC1OC(n2cnc3c(Cl)ncnc32)CC1O (stereo not given),115%
8,COc1cc(-c2nc(-c3ccccc3)c(-c3ccccc3)[nH]2)cc(OC)c1O,-80.9% (active)
9,N#C/C(=C\c1ccc(-c2ccc(F)cc2)o1)c1nc(-c2ccco2)cs1,105%
10,Nc1c(Cl)cc(N=Nc2ccccc2)cc1Cl,84.6%
11,Cn1cc(-c2nc(-c3cn(C)c4ncccc34)cs2)c2cc(F)ccc21,1.46% (active)
12,CCSc1sc(-c2ccc(C)cc2)nc1[P+](c1ccccc1)(c1ccccc1)c1ccccc1,-12.7% (active)
13,CCc1nnc(NC(=O)c2ccoc2COc2ccccc2)s1,33.8%
14,CCOC(=O)N1CCN(CCCCOc2ccc(C(C)(C)CC)cc2)CC1,103%
15,Cc1cccc(C)c1NC(=O)CSC(=S)N1CCN(CCOCCO)CC1,102%
16,CCCNc1nc(N(C)O)nc(N(C)O)n1,-10.6% (active)
17,COC(=O)[C@]12CC[C@@H](C)[C@H](C)[C@@H]1C1=CC[C@@H]3[C@@]4(C)CC(=O)[C@H](OC(=O)c5ccco5)[C@@]5(C)COC(=C45)C[C@@]3(C)[C@]1(C)CC2,43.5%
18,O=[N+]([O-])c1cc(S(=O)(=O)c2ccc(F)c([N+](=O)[O-])c2)ccc1F,101%
19,Cc1cc(N(CCCNc2ccnc3cc(Cl)ccc23)Cc2ccco2)nc(N2CCN(C)CC2)n1,56.6%
20,Cn1cc(-c2csc(-c3cn(CCCN4CCCCC4)c4ccc(F)cc34)n2)c2cccnc21,93.2%
